# Bioassay records as filed in PubChem.
# tim23-1 inh – inhibits growth of tim23-1 mutant yeast; inhibition, % at 20 µM; 330,000 tested, 1.3% active; S. cerevisiae tim23-1 growth, BacTiter-Glo luminescence, 24 h;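 active = growth inhibition of the mutant yeast at or above 50%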;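 note: temperature-sensitive mutant grown at 25 °C; plate controls were DMSO-treated mutant yeast for no effect and medium wells lacking yeast for full effect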
# PfHsp90 yeast 2 – reduces growth (ATP signal) of yeast expressing P. falciparum Hsp90; S. cerevisiae expressing PfHsp90, BacTiter-Glo ATP, 48 h; yeast lacking PDR1 and PDR3 efflux regulators; inhibition, % at 9.4 µM; 310,000 tested, 0.32% active; AID 504621;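 active = every replicate shows inhibition above about 80%, whatever the replicate mean, limit read from the data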;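 note: 0% = DMSO neutral controls and 100% = 20 µM radicicol positive controls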
# NALP1 inh – blocks the NALP1 inflammasome reconstituted in yeast; 280,000 tested, 0.61% active; AID 2071; S. cerevisiae NALP1/ASC/caspase-1 growth, X-gal OD620, 72 h; inhibition, % at 10 µM; in the data active = inhibition mostly above about 24%, no sharp cut-off; inactive = mostly below about 32%
# TIM10 inh – growth inhibitors of TIM10 yeast strain; 330,000 tested, 1.4% active; AID 463195; S. cerevisiae TIM10 strain growth, BacTiter-Glo luminescence, 24 h; inhibition, % at 10 µM;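 active = inhibition of 40% or more at the single tested concentration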;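 note: wild-type TIM10 isogenic control strain grown at permissive 25 °C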
# tim10-1 inh – tim10-1 yeast growth inhibition; S. cerevisiae tim10-1 ts strain growth, BacTiter-Glo, 24 h; inhibition, % at 20 µM; 330,000 tested, 2.2% active; AID 463190;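 active = inhibition of at least 40%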;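 note: mutant grown at 25 °C; 0% = DMSO wells with yeast and 100% = wells holding no yeast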
# NLRP3 yeast inh – inhibitors of NALP3 inflammasome in yeast | Yeast reconstituted NLRP3/ASC/caspase-1, beta-gal luminescence, 24 h | inhibition, % at 10 µM | 330,000 tested, 0.39% active;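 active = inhibition of 50% or more; inactive = inhibition below 50%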;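 note: plate controls were induced DMSO wells for no effect and uninduced yeast grown without galactose for full effect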
# tim10-1 confirm – confirmation of tim10-1 mutant yeast growth inhibitors; AID 463213; S. cerevisiae tim10-1 ts strain growth, BacTiter-Glo, 24 h; shares compounds with tim10-1 inh; inhibition, % at 20 µM; 7,400 tested, 56% active;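 active = inhibition of yeast growth at or above a set limit in either of two repeat tests at 20 µM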;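 note: tim10-1 mutant grown at permissive 25 °C to find synthetic lethal compounds; 0% = DMSO yeast wells and 100% = medium wells without yeast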
# * marks the source's active call; other numbers are inactive results; nt = not tested or not shown. In the library only some 4.2% were active in any assay of this set; here they are far more common.
SMILES,tim23-1 inh,PfHsp90 yeast 2,NALP1 inh,TIM10 inh,tim10-1 inh,NLRP3 yeast inh,tim10-1 confirm
COc1ccc(NC(=O)COC(=O)Cc2c(F)cccc2Cl)cc1,18.2,-1.3,7.2,4.4,43.5*,14.4,24.2
CN(CC(=O)O/N=C(\N)c1ccc(Br)cc1)S(=O)(=O)c1ccccc1,9.5,11.1,15.5,-3.8,49.6*,27.7,43.0*
O=C(c1cc2ccccc2cc1O)N1CCN(c2cccc(Cl)c2)CC1,47.5,nt,nt,37.4,47.0*,4.6,30.1*
CCOC(=O)c1nn(-c2ccccc2)c(=O)c2c(N)scc12,15.9,2.1,11.7,24.8,51.4*,1.3,26.1
COc1ccccc1CCN=C(N)NS(=O)(=O)c1ccccc1F,3.4,8.9,-6.2,-4.8,-0.8,7.9,nt
COC(=O)c1ccc(NC(=O)CN2CCN(S(=O)(=O)c3ccc(Br)cc3)CC2)cc1,33.7,-2.3,-9.3,15.4,46.0*,6.9,36.0*
N#CC1(NC(=O)COC(=O)C23CC4CC(CC(O)(C4)C2)C3)CCCCC1,8.1,-10.3,9.0,12.7,-2.1,20.0,nt
CC(=O)c1sc(N/N=C2\CC3CC2C(C)C3(C)C)nc1C (centres undefined),19.6,15.7,-15.8,18.3,45.1*,14.8,28.5
NCCCCCc1nnc(SCc2ccc(Cl)c(Cl)c2)o1,4.0,29.8,-1.1,17.1,5.5,28.6,nt
Cc1nn(Cc2ccc(Cl)cc2)c(C)c1NC(=O)c1c(-c2ccccc2)noc1C,30.2,nt,-56.3,28.0,43.4*,4.0,43.5*
Cc1ccc(C)c(OC(=O)c2cccc(S(=O)(=O)N3CCN(C)CC3)c2)c1,34.3,-17.2,11.7,25.2,42.1*,14.0,17.8
CN(CCOc1ccccc1)CC(=O)Nc1cccc(C#N)c1,6.7,-42.7,14.1,8.8,-16.9,18.3,nt
O=C(CSc1nnc(SCc2ccccc2)s1)NNC(=S)Nc1ccccc1,33.2,-4.1,5.7,38.0,45.5*,14.5,27.7
CC(=O)Oc1ccc2c(=O)oc(-c3ccccc3C)nc2c1,40.8,-13.4,-7.4,20.4,44.3*,22.1,39.5*
CCOC(=O)C1=C(C)NC(C)=C(C(=O)OCC)C1C(=O)OCC(=O)N(CC)C1CCS(=O)(=O)C1 (centres undefined),6.3,-0.9,-7.5,-4.4,7.8,-3.3,nt
Nc1ncc(Br)cc1S(=O)(=O)NC1CCCCC1,25.9,-15.0,1.5,7.7,12.6,0.3,nt
CCN1CCN(CC(=O)Nc2cc(C(F)(F)F)ccc2OCCOC)CC1,0.9,20.2,nt,6.2,-7.2,-7.6,nt
COc1ccc(C(=S)N2CCN(S(=O)(=O)c3ccccc3)CC2)cc1,42.3,-11.4,3.6,14.6,46.2*,4.0,24.9
N#CCSc1ccc2nc(-c3ccccc3)cn2n1,29.4,3.1,20.6,9.3,34.4,47.6,nt
COc1ccc(NC(=O)c2sc3nc(N4CCOCC4)c4c(c3c2N)CC(C(C)C)OC4)c(OC)c1 (centres undefined),1.1,-13.6,5.2,-5.4,42.6*,15.3,3.7
O=C(CNC(=O)c1ccccc1F)OC(C(=O)Nc1cc(C(F)(F)F)ccc1Cl)c1ccccc1 (centres undefined),12.6,-10.8,40.6*,9.3,43.5*,-17.4,22.9
COc1ccc(-n2ncc3c(SCC(=O)N4CCN(c5ccccc5OC)CC4)ncnc32)cc1,15.6,nt,-7.9,28.4,21.8,1.2,nt
Brc1ccc(C2Nc3cccc4cccc(c34)N2)cc1,nt,-17.8,nt,nt,nt,nt,nt
Cc1cccn2c(=O)c3cc(C(=O)NC4CCCCC4)c(=N)n(Cc4ccc(F)cc4)c3nc12,21.4,-11.4,17.9,5.0,42.0*,6.9,-8.9
O=C(c1ccc(COc2ccccc2Br)cc1)N1CCCCCC1,38.7,-31.9,15.0,27.9,40.9*,17.8,27.4
Cn1c(NC(=O)c2ccc(F)cc2)c(-c2ccccn2)c(=O)c2ccccc21,22.3,nt,13.1,3.3,26.1,16.5,nt
Cc1ccc(C)c(S(=O)(=O)N2CCN(C(=O)Cc3ccc(S(=O)(=O)N4CCOCC4)s3)CC2)c1,10.0,12.7,nt,9.6,9.2,7.1,nt
CCCN(CC(=O)Nc1ccccc1C)C(=O)c1ccc2ccccc2n1,12.0,-2.5,nt,-6.9,19.5,15.9,nt
